TDP1 cell CPT – DT40-hTDP1 cell growth loss with CPT. chicken DT40 Tdp1-/-;hTDP1 cells + 20 nM CPT, ATP luminescence, 48 h. Potency, µM (highest dose often 46.2 µM), most hits filed as inhibitors. 420,000 tested, 12% active. AID 686979; also: nearly all actives have a fitted effect of over 55% in size
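Chicken DT40 Tdp1-/- cells stably complemented with human TDP1 were seeded at 400 cells/well in medium containing 20 nM camptothecin, exposed to pin-transferred compounds, and grown at 37 °C for at least 48 hr. Viability was read as ATP luminescence.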
TDP1 block – TDP1 (human) enzyme inhibition; Q9NUW8; recombinant TDP1, AlphaScreen DNA substrate cleavage; Potency, µM (series often up to 130 µM), most hits filed as inhibitors; 350,000 tested, 0.28% active; AID 485290; also: nearly all actives have a fitted effect of over 40% in size
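Compounds were preincubated with Tdp1 (1 nM final) for 15 min at room temperature before substrate (15 nM final) started a 5 min reaction; beads (10 ug/ml final) were then added for 10 min before AlphaScreen detection.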
DT40 TDP1 no CPT – qHTS for Inhibitors of human tyrosyl-DNA phosphodiesterase 1 (TDP1): qHTS in cells in absence of CPT | DT40 Tdp1-/- hTDP1 cells, no CPT, ATP luminescence, 48 h | Potency, µM (highest dose often 46.2 µM), hits mostly inhibitors | 420,000 tested, 15% active | AID 686978, 2013; also: nearly all actives have a fitted effect of over 55% in size
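Readout: luminescence from CellTiter-Glo after 30 min in the dark at RT. Cells: DT40 Tdp1-/- with stable hTDP1, 400/well. Exposure: compounds alone, ≥48 hr, 37 °C.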
ClpP mod – qHTS Assay for Activators of ClpP | ATP-dependent Clp protease proteolytic subunit (Bacillus subtilis (strain 168)), P80244 | purified B. subtilis ClpP, FRET peptide cleavage, 20 min | Potency, µM (series often up to 57.5 µM) | 340,000 tested, 1.9% active; active = well fitted falling curve with a large enough effect; inconclusive = small, poorly fitted or top-dose-only effect; inactive = no such curve, though single readings can be large or run the other way; also: the source files actives as falling curves though it sought activators and does not explain the sign; nearly all actives have a fitted effect of over 65% in size
Target sequence (P80244 whole entry, looked up): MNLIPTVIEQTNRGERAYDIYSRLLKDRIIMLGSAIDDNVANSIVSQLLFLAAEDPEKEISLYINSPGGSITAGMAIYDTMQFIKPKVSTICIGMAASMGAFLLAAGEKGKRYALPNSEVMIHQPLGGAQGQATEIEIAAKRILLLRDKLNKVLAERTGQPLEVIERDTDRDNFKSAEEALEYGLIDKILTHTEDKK
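FRET quenching reversal measured ClpP activation: 10 microg/mL B. subtilis ClpP at pH 8 with the FRET-FV decapeptide, read at 430 nm after 320 nm excitation. The 20-min minus 0-min signal was scaled between DMSO/no-enzyme wells and ADEP (5.8 microM final).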
Each line names hits and unclear results; the compound was inactive in the other large screens. Most compounds without a hit are left out; they make up all but 17% or so of the library. Unless noted, calls follow the shape of the dose curve; as a rule, active = well fitted curve in the direction sought with a large enough effect; inconclusive = small, poorly fitted or top-dose-only effect, or another doubt; inactive = no such curve, though single readings can be large; an effect the other way counts as inactive or inconclusive.

CC(=O)N1CCC(=NNc2ccc(S(N)(=O)=O)cc2[N+](=O)[O-])CC1	none (no result: ClpP mod)
CCC/C=C/c1ccc(CN2C(CC(C)C)C(=O)N(Cc3cn(CC4CCCCC4)nn3)CCS2(=O)=O)cc1 (stereo not drawn)	TDP1 cell CPT inconclusive, DT40 TDP1 no CPT 23µM (no result: TDP1 block)
CCCCC1CN(CCNC(=O)c2ccccn2)Cc2ccccc2O1 (stereo not drawn)	none (no result: TDP1 block, ClpP mod)
CNC(=O)c1ccccc1NC(=O)C1CC(=O)N(C(C)C)C1 (stereo not drawn)	none (no result: TDP1 block)
Cc1ccc(-c2nc3cc(NC(=O)Cc4ccc(Cl)cc4)ccc3o2)cc1	none
C[C@H](NC(=O)c1nc[nH]c1C(=O)N1CCN(c2ccccc2)CC1)C(=O)OCc1ccccc1	TDP1 cell CPT 18µM, DT40 TDP1 no CPT inconclusive (no result: TDP1 block)
CC(=O)Oc1c(Cl)c(N2CCOCC2)c(OC(C)=O)c2ccccc12	TDP1 cell CPT 21µM, DT40 TDP1 no CPT 16µM
CCC(C)(C)C1CCc2[nH]nc(C(=O)NCCN3CCOCC3)c2C1 (stereo not drawn)	TDP1 cell CPT inconclusive, DT40 TDP1 no CPT inconclusive
O=C(Nc1ccc(Cl)cc1)Nc1nnc(CSCc2ccccc2Cl)s1	TDP1 cell CPT 16.4µM, DT40 TDP1 no CPT 11.6µM
COc1cccc(CN(C)C(=O)c2ccc(N3CCCC3)c([N+](=O)[O-])c2)c1	TDP1 cell CPT 16.4µM, DT40 TDP1 no CPT 23.1µM
CCc1ccc(CNC(=O)CN2C(=O)CCn3nc(-c4cn(C)c5ccccc45)cc32)cc1	TDP1 cell CPT 16µM
Cc1cc(SCc2ccc([N+](=O)[O-])cc2)nc(=O)[nH]1	none (no result: TDP1 block)
Cn1c2c(c(=O)n(C)c1=O)C1(C(=O)Nc3ccccc31)C(C#N)=C(N)O2 (stereo not drawn)	TDP1 cell CPT 15µM, DT40 TDP1 no CPT inconclusive
CCNC(=O)N(C)C[C@H]1N[C@@](CC)(C(=O)OC)[C@H]2C(=O)N(C)C(=O)[C@@H]12	none
Cc1ccc(S(=O)(=O)N2C[C@@H]3c4ccccc4N(S(=O)(=O)c4ccc(C)cc4)[C@@H]3[C@@H](C)C2CC(=O)c2ccccc2)cc1 (stereo partly drawn)	none
NC(=O)CC(NC(=O)c1ccccc1)c1ccc(NCCc2ccc(Cl)cc2)c([N+](=O)[O-])c1 (stereo not drawn)	TDP1 cell CPT inconclusive, DT40 TDP1 no CPT inconclusive
Cn1c(=O)c2c(-c3ccccc3)n3c4ccccc4nc(-c4ccccc4)c3c2n(C)c1=O	TDP1 cell CPT inconclusive, DT40 TDP1 no CPT 14.6µM, ClpP mod inconclusive
O=C(CSc1ccc(S(=O)(=O)N2CCCC2)cn1)Nc1ccc([N+](=O)[O-])cc1C(F)(F)F	TDP1 cell CPT inconclusive, DT40 TDP1 no CPT inconclusive (no result: TDP1 block)
CN(C)c1ccc(C=O)c(F)c1	none (no result: TDP1 block)
CCC1CN(C(=O)N2CCC(C(=O)Nc3cc(C)ccc3C)CC2)c2ccccc2O1 (stereo not drawn)	TDP1 cell CPT 13µM, DT40 TDP1 no CPT 13µM
CCCN1C(=O)c2ccccc2NC1c1ccc(OC)c(COc2ccc([N+](=O)[O-])cc2)c1 (stereo not drawn)	TDP1 cell CPT 10µM, DT40 TDP1 no CPT 10µM
CCOc1cc(/C=C2\SC(=N)N(c3nonc3N)C2=O)ccc1OCC(N)=O	TDP1 cell CPT inconclusive, DT40 TDP1 no CPT inconclusive
Cc1cccc(C)c1N=C1NN=C(c2ccccc2F)CS1	TDP1 cell CPT 21µM, DT40 TDP1 no CPT 21µM
COc1ccc(CCNC(=O)C2CCC(CNS(=O)(=O)c3ccccc3)CC2)cc1OC (stereo not drawn)	none (no result: TDP1 cell CPT, DT40 TDP1 no CPT, ClpP mod)
CN(C)c1ccc(-c2ccnc3c2CC(C)(C(=O)Nc2cccc(C(F)(F)F)c2)O3)cc1 (stereo not drawn)	DT40 TDP1 no CPT inconclusive (no result: TDP1 block)
CCc1nc2ccc(C(=O)NCCCn3ccnc3)cn2c1N(C)Cc1ccc(OC)cc1	TDP1 cell CPT inconclusive, DT40 TDP1 no CPT 15µM (no result: TDP1 block)
CCCCCCCC/C=C\CCCCCCCC(=O)OC[C@@H](O)[C@H]1OC[C@H](O)[C@H]1O	none (no result: TDP1 block, ClpP mod)
COc1ccccc1NS(=O)(=O)c1ccc(C)c(C(=O)NCC2(N(C)C)CCCCC2)c1	none
COc1ccccc1Nc1nn2c(=O)c3ccc(C(=O)NCCCOC(C)C)cc3nc2s1	TDP1 cell CPT 5.2µM, DT40 TDP1 no CPT 4.1µM
CN(C)c1c2ccccc2nc2c(F)c(F)c(F)c(F)c12	TDP1 cell CPT 23.1µM, DT40 TDP1 no CPT 20.6µM
Cc1cn(C)c(CC(=O)NCc2ccc(F)cc2)c1C(=O)O	none
CCCNc1nc(-c2ccccc2)c(C(=O)OCC)cc1C#N	TDP1 cell CPT 2.9µM, DT40 TDP1 no CPT 2.9µM, ClpP mod 28µM (no result: TDP1 block)
CCOC(=O)CSc1nnc2n(C3CCCCC3)c(=O)c3c4c(sc3n12)CCCC4	TDP1 cell CPT inconclusive, DT40 TDP1 no CPT inconclusive
CCOC(=O)c1[nH]cnc1C(=O)Nc1ccc(F)cc1	none
CC(=O)c1ccc(N2CCN(C(=O)CCn3cnc4onc(-c5ccc(F)cc5)c4c3=O)CC2)cc1	TDP1 cell CPT inconclusive, DT40 TDP1 no CPT inconclusive
NS(=O)(=O)c1ccc(NC(CNS(=O)(=O)c2ccccc2)c2ccccc2)cc1 (stereo not drawn)	none
Cc1cc2[nH]c3c(c[n+](C)c4ccccc34)c2cc1C	DT40 TDP1 no CPT 1.64µM
NCCCCc1ccc2ccc3cccc4ccc1c2c34	TDP1 cell CPT 16µM, DT40 TDP1 no CPT inconclusive (no result: ClpP mod)
CCN(Cc1ccccc1)c1ccc(/C=N/N=C(N)N)cc1	TDP1 cell CPT 10µM, DT40 TDP1 no CPT 13µM, ClpP mod 25µM
CCOC(=O)CSc1nc2sc3c(c2c(=O)n1-c1ccc(OCC)cc1)CCN(C)C3	TDP1 cell CPT inconclusive, DT40 TDP1 no CPT 23µM (no result: TDP1 block)
COc1cc(NC(=O)Nc2ccccc2OC)c(OC)cc1NC(=O)CN1CCCCC1	TDP1 cell CPT inconclusive, DT40 TDP1 no CPT inconclusive
CC(NC(=O)c1ccc2nc(Cc3ccccc3)oc2c1)c1ccccc1 (stereo not drawn)	TDP1 cell CPT inconclusive, DT40 TDP1 no CPT inconclusive
COc1cccc(NC(CNS(=O)(=O)c2ccc(Cl)cc2)c2ccccc2)c1 (stereo not drawn)	TDP1 cell CPT inconclusive, DT40 TDP1 no CPT 16µM
CCCOC(=O)c1cccc(NC(=O)c2cccnc2)c1	TDP1 cell CPT 9.2µM, DT40 TDP1 no CPT 5.8µM
COc1ccccc1N1CCN(C(=O)/C=C/c2c(Cl)nc3ccccn23)CC1	TDP1 cell CPT 10µM, DT40 TDP1 no CPT 4.6µM (no result: ClpP mod)
O=C(NCC(c1cccnc1)N1CCc2ccccc2C1)C(=O)Nc1ccc(F)cc1F (stereo not drawn)	TDP1 cell CPT 14.6µM, DT40 TDP1 no CPT 18.4µM
O=C(NCC(c1ccco1)N1CCc2ccccc2C1)C(=O)Nc1ccc(F)cc1F (stereo not drawn)	TDP1 cell CPT 18.4µM, DT40 TDP1 no CPT 20.6µM
Nc1cc(=O)[nH]c(SCC(=O)N2N=C(c3ccc(Cl)cc3)CC2c2ccco2)n1 (stereo not drawn)	TDP1 cell CPT 18µM, DT40 TDP1 no CPT inconclusive (no result: ClpP mod)

Source: PubChem
